# Screens deposited in PubChem BioAssay by The Scripps Research Institute Molecular Screening Center.
# Only some compounds are listed: those with a hit (about 5.7% of all), similar ones and a draw of the others.
# hcDAF-12 act: activates DAF-12 receptor from parasite H. contortus; HEK293 hcDAF-12 lit1-tk-luc reporter, luminescence; 0% DMSO, 100% Δ7-dafachronic acid; activation, % at 6.8 µM; 370,000 compounds, 1.4% hits; AID 652067;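 active means activation above the mean of all tested compounds plus 3 SD, cut at about 5.5% in these data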;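 further: 100% = response to 3 µM Δ7-dafachronic acid high control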
# hgDAF-12 ag: hgDAF-12 agonism, primary luciferase screen | 370,000 compounds, 1.8% hits | HEK293 GAL4-hgDAF12 UAS-luciferase reporter, agonist luminescence; normalized to butyrate control | activation, % at 6.8 µM;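 active means activation above a cutoff set at the mean of all screened compounds plus 3 SD, cut at about 10% in these data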;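 further: 0% = DMSO wells and 100% = sodium butyrate wells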
# DAX1 inh-1: inhibits human nuclear receptor DAX1 | inhibition, % at 6.75 µM | AID 504766 | P51843 | HEK293 Gal4-DAX1 luciferase reporter, luminescence | 340,000 compounds, 0.99% hits;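 active means inhibition above the mean over all tested compounds plus 3 SD, cut at about 4.2% in these data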;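 further: 0% = DAX1-transfected cells with DMSO and 100% = empty-vector control cells with DMSO; inhibition shows as a rise in luminescence from relieved DAX1 repression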
# DAX1 inh-2: blocks DAX1 repression of SF-1 activated StAR promoter | HEK293T StAR-luciferase reporter, SF-1/DAX-1 repression relief | inhibition, % at 6.8 µM | 370,000 compounds, 1.1% hits | AID 652010;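 active means inhibition above the mean over all tested compounds plus 3 SD, cut at about 3.6% in these data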;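 further: 0% = DAX-1 cells with DMSO and 100% = cells lacking DAX-1 with DMSO; higher inhibition means more luminescence from relief of DAX-1 repression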
# ssDAF-12 act: activators of S. stercoralis DAF-12 nuclear receptor | HEK293 ssDAF-12/GRIP1 lit1-tk-luc reporter, luminescence; % of 3 µM dafachronic acid response | activation, % at 6.8 µM | 370,000 compounds, 1% hits;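 active means activation above the mean over all tested compounds plus 3 SD, cut at about 0.9% in these data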;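 further: 0% = DMSO-only wells and 100% = 3 µM delta7-dafachronic acid wells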
# AHR activator: human AHR activation; P35869; AHR-responsive luciferase reporter cells, luminescence; activation, % at 5 µM; 320,000 compounds, 2.5% hits; AID 2796; in the data active means activation above about 47%;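 further: 0% = vehicle wells and 100% = reference agonist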
# DAX1 inh confirm: confirmation of human DAX1 (NR0B1) inhibitors; shares compounds with DAX1 inh-2; HEK293T StAR-promoter luciferase reporter, SF-1/DAX-1 repression; inhibition, % at 6.8 µM; 2,400 compounds, 87% hits; AID 652134;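 active means inhibition above the average of every tested compound plus 3 SD, cut at about 3.8% in these data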;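 further: 0% = DAX-1 cells with DMSO and 100% = no DAX-1 control cells with DMSO; active compounds raise luminescence by relieving repression of the StAR reporter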
# Target sequence (P51843 whole entry, looked up): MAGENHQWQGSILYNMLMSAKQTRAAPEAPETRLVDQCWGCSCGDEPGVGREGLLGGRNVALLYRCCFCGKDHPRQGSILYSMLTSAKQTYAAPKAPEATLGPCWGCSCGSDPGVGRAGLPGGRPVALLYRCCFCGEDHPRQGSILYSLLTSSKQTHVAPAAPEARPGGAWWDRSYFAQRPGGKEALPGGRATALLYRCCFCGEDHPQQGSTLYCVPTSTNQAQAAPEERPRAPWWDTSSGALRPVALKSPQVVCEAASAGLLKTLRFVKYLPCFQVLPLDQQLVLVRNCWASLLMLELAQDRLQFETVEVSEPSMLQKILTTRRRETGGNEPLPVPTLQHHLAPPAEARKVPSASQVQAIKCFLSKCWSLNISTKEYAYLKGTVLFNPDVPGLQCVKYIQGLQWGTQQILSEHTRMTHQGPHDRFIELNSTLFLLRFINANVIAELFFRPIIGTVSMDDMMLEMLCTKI
# SF1 mutant ctr: counter-screen for DAX1 inhibitors: nonselective inhibitors with SF-1 AF2 mutant; HEK293 StAR-luciferase, luminescence; AID 652136; 2,400 compounds, 78% hits; inhibition, % at 6.8 µM; shares compounds with DAX1 inh-2;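 active means inhibition above the mean of all tested compounds plus 3 SD, cut at about 3% in these data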;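 further: 0% = DAX-1 transfected cells with DMSO and 100% = cells without DAX-1 with DMSO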
# LXRb hcDAF ctr: LXR-beta agonism as hcDAF-12 counter-screen; shares compounds with hcDAF-12 act; HEK293 Gal4-LXR tk-luc reporter, luminescence, 24 h; normalized: DMSO 0%, positive control 100%; activation, % at 6.8 µM; 3,400 tested, under 10 active; AID 743027;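 active means mean percent activation of the reporter above a cutoff set as the average over tested compounds plus their standard deviation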
# hcDAF12 ag: confirmation of H. contortus DAF-12 agonists; activation, % at 6.8 µM; shares compounds with hcDAF-12 act; HEK293 hcDAF-12 lit1-tk-luc reporter, luminescence; % of Δ7-dafachronic acid response; 3,400 compounds, 61% hits;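 active means mean activation across triplicate tests above the threshold derived from the earlier primary screen, cut at about 5.5% in these data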;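 further: 0% = DMSO only wells and 100% = 3 µM Δ7-dafachronic acid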
# hgDAF12 ag: hgDAF-12 agonism, confirmation assay | shares compounds with hgDAF-12 ag | HEK293 GAL4-hgDAF12 luciferase reporter, agonist mode; percent of butyrate response | activation, % at 6.8 µM | 3,300 compounds, 80% hits | AID 743050;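 active means mean activation over triplicate wells above the hit cutoff derived from the earlier primary screen, cut at about 11% in these data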;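 further: 0% = DMSO low control and 100% = 2 mM sodium butyrate high control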
# LXR ag 2: activates human LXR-beta, counter-screen for DAF-12 agonists. 3,300 tested, under 10 active. activation, % at 6.8 µM. shares compounds with hgDAF-12 ag. HEK293 Gal4-LXR luciferase reporter, 24 h;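 active means mean activation of the triplicate above a set limit carried over from the primary screen, none filed active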
# * hit, by the source's call; . = not tested or not shown.
SMILES,hcDAF-12 act,hgDAF-12 ag,DAX1 inh-1,DAX1 inh-2,ssDAF-12 act,AHR activator,DAX1 inh confirm,SF1 mutant ctr,hgDAF12 ag,LXR ag 2,others
OCCC1CN(Cc2cccc(F)c2F)CCN1CCc1ccccc1 (configuration not stated),1.5,2.6,1.2,-0.8,-0.3,4.0,.,.,.,.,
Cc1ccc(-c2nnc(SCC(=O)Nc3nccs3)n2N)cc1,1.0,0.8,3.5,0.2,-1.0,-0.3,.,.,.,.,
O=C(N/N=C/c1cc(Br)c(O)c(Br)c1)c1cc2c(ccc3ccccc32)o1,-0.9,3.7,-0.8,5.2*,-0.5,.,2.9,0.7,.,.,
O=C(COc1ccccc1)Nc1nc2c(s1)CCCC2,-0.5,7.5,-0.5,0.0,-1.3,-0.2,.,.,.,.,
C/C(=N\NC(=O)c1cccs1)c1c(O)cc(C)oc1=O,6.6*,12.3*,4.7*,6.9*,1.1*,16.1,1.5,1.8,.,.,LXRb hcDAF ctr=-0.1;hcDAF12 ag=1.0
COc1ccc([C@H]2CC(=O)C=C(c3ccc(C(F)(F)F)c(C(F)(F)F)c3)C2)cc1OC,0.5,2.2,1.2,0.1,-1.5,0.4,.,.,.,.,
O=C(COC(=O)c1nn(-c2ccccc2)c(=O)c2ccccc12)NC1CCS(=O)(=O)C1 (configuration not stated),.,.,0.9,.,.,2.0,.,.,.,.,
Cc1c(C(=O)Nc2nc3ccccc3[nH]2)oc2ccccc12,24.2*,21.1*,2.3,5.7*,3.8*,67.9*,13.8*,7.4*,.,.,LXRb hcDAF ctr=2.0;hcDAF12 ag=13.2*
O=C1C(=Cc2ccccc2Cl)CCc2ccccc21,10.0*,22.9*,.,6.5*,0.5,.,6.7*,2.7,15.7*,1.0,LXRb hcDAF ctr=1.8;hcDAF12 ag=5.9*
Cc1ccc(NS(=O)(=O)c2cccc(C(=O)N/N=C/c3ccc4c(c3)OCCO4)c2)c(C)c1,-1.2,-1.1,-1.5,-0.9,-1.1,6.7,.,.,.,.,
Cc1ccc(OCCSc2ncccn2)c(C)c1,4.1,23.0*,5.1*,8.2*,0.3,.,11.8*,8.2*,16.4*,0.8,
COc1ccc2cc(-c3cc(C(=O)O)c4ccccc4n3)ccc2c1,8.8*,13.1*,-3.8,5.2*,3.0*,-14.2,11.4*,3.2*,.,.,LXRb hcDAF ctr=1.6;hcDAF12 ag=5.1
COc1ccc(-c2cn3cc(C(F)(F)F)cc(Cl)c3n2)cc1,11.8*,23.4*,3.4,5.1*,2.6*,52.0*,8.7*,6.9*,21.0*,0.8,LXRb hcDAF ctr=1.1;hcDAF12 ag=14.7*
COc1ccc(NC(=O)c2onc(C)c2Cl)cc1OC,-1.4,0.3,-0.5,2.4,-1.6,6.1,.,.,.,.,
FC(F)(F)c1cccc(N2CCN(C3=Nc4ccccc4Sc4ccccc43)CC2)c1,-3.5,2.9,.,1.1,-0.8,.,.,.,.,.,
CCCCOc1ccc(C(=O)Nc2cccc(C)n2)cc1,1.2,8.4,-1.4,1.0,-0.9,5.5,.,.,.,.,
COc1ccc(/C=N\NC(=O)c2sccc2C)cc1Cn1nc(C)cc1C,7.2*,11.2*,2.5,9.9*,1.2*,57.3*,0.8,-3.9,.,.,LXRb hcDAF ctr=0.0;hcDAF12 ag=4.2
